Mcl1-Noxa inh: disrupts binding of human Mcl-1 to Noxa peptide; Q07820; TR-FRET Mcl-1/Noxa peptide binding, 2 h; inhibition, % at 21.7 µM; 220,000 compounds, 1.5% hits;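 active = compounds that cut the protein-peptide binding signal by more than 50% relative to plate controls in a single-dose test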;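 also: His-tagged Mcl-1 with rhodamine Noxa BH3 peptide and terbium anti-His antibody; 0% = Mcl-1 plus Noxa peptide wells and 100% = peptide-only wells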
Target sequence (Q07820 whole entry, looked up): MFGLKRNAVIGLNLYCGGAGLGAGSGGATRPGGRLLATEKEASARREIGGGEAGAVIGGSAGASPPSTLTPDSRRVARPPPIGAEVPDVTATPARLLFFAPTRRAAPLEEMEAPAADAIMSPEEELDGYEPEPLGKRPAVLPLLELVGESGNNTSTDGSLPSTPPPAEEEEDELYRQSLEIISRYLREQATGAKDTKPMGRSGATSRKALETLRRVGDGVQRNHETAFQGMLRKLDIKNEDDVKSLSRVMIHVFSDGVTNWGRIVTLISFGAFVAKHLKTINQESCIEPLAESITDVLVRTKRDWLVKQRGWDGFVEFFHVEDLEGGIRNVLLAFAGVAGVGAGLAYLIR
Mcl1 Bid PPI: Mcl-1/Bid interaction inhibition; Q07820; TR-FRET Mcl-1/Bid-Dy647 peptide binding, 1536-well; inhibition, % at 21.7 µM; 220,000 compounds, 0.97% hits; AID 1021;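 active = compounds that cut the binding signal by more than half at the single screening dose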;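 also: His-tagged Mcl-1 with europium anti-His antibody binding Bid BH3 peptide; 0% = Mcl-1 plus peptide wells and 100% = peptide-only wells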
MCL1 BIM primary: inhibitors of human MCL1 binding to BIM-BH3 peptide; Q07820; GST-MCL1 / FITC-Bim-BH3 fluorescence polarization; inhibition, % at 10.9 µM; 320,000 compounds, 0.68% hits; AID 2057;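 active = inhibition above the mean inhibition of all tested compounds plus 3 SD, set per campaign, cut at about 40% in these data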;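 also: 0% = DMSO wells and 100% = unlabeled Bim-BH3 peptide control; higher means more loss of mP so more displacement of Bim peptide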
Bim-Mcl-1: disrupts Bim peptide binding to human Mcl-1; Q07820; Bead-based flow cytometry, Bim peptide-Mcl-1 binding; inhibition, % at 10 µM; 190,000 compounds, 0.1% hits; AID 1009; in the data active = inhibition above about 40%;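 also: 0% = no compound tracer wells and 100% = peptide blocker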
GLD-1 RNA inh: GLD-1-TGE RNA interaction inhibition (C. elegans). Q17339. purified GLD-1 + fluorescein TGE RNA, fluorescence polarization. inhibition, % at 5.96 µM. 320,000 compounds, 0.44% hits;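 active = percent inhibition above a per-plate cutoff, the plate mean of test compounds plus 3 SD, cut at about 30% in these data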;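 also: 0% = DMSO wells with GLD-1 and probe and 100% = wells lacking GLD-1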
BCLXL inh: inhibitors of human Bcl-xL; Q07817; GST-Bcl-xL / FITC-Bim BH3 peptide fluorescence polarization; inhibition, % at 10.9 µM; 320,000 compounds, 0.7% hits; AID 2129;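 active = inhibition above the mean of all tested compounds plus 3 SD, cutoff set per campaign, cut at about 30% in these data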;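 also: 0% = DMSO wells and 100% = unlabeled Bim-BH3 peptide competitor; inhibitors lower millipolarization by displacing the labeled peptide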
GLD-1 TGE cf: GLD-1 TGE RNA interaction inhibition, confirmation; shares compounds with GLD-1 RNA inh; GLD-1/FL-TGE RNA fluorescence polarization, biochemical; inhibition, % at 5.96 µM; 550 compounds, 10% hits; AID 2459;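 active = average inhibition across triplicates above the hit cutoff set in the primary screen, cut at about 32% in these data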;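 also: 0% = GLD-1 with RNA probe and DMSO and 100% = wells lacking GLD-1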
* marks the source's active call; other numbers are inactive results; x = no result given. Shown are actives, neighbours in structure and some others; about 2.3% of the full set was active somewhere.

SMILES	Mcl1-Noxa inh	Mcl1 Bid PPI	MCL1 BIM primary	Bim-Mcl-1	GLD-1 RNA inh	BCLXL inh	GLD-1 TGE cf
Nc1c(C(=O)OCC(=O)Nc2cccc([N+](=O)[O-])c2)[nH]c(=O)[nH]c1=O	x	x	x	x	33*	x	14
Cc1nnc(SCc2nc3sc(C(=O)O)c(C)c3c(=O)[nH]2)s1	14	0	15	x	0	10	x
CCN(CC)S(=O)(=O)c1ccc(N2CCCC2)c(NS(=O)(=O)c2ccc(F)cc2)c1	23	-34	12	0	34*	5	57*
COc1ccc(/C=N/NC(=O)c2ccncc2)cc1[N+](=O)[O-]	0	-5	8	0	-4	0	x
O=C(NC1CCOc2ccccc21)c1ccccn1 (stereo unspecified)	x	x	4	x	-5	6	x
O=C(Nc1ccccc1-c1ccccc1)c1ccc(=O)[nH]n1	x	x	8	x	4	10	x
CCOC(=O)N1CCC(NC(=O)CS(=O)Cc2nc(-c3ccc(Cl)cc3)oc2C)CC1 (stereo unspecified)	x	x	1	x	0	5	x
CN1C2C=C3C(C#N)=C(N)C(C#N)(C#N)[C@@H](c4cccs4)C3C1CC2 (stereo partly specified)	10	-18	46*	-5	33*	43*	4
COc1ccc(OC)c(-c2cc(C(=O)Nc3ccccc3C(N)=O)c3ccccc3n2)c1	x	x	1	x	34*	5	-2
O=[N+]([O-])c1cc([N+](=O)[O-])c(Oc2ccc(Br)cc2Br)cc1NN1CCCCC1	x	x	-7	x	100*	-4	-1
Cc1ccc(S(=O)(=O)c2cc3ccc(O)cc3oc2=O)cc1C	x	x	21	x	32*	28	4
Cc1ccc[n+](-c2nc([O-])sc2/C=N/Nc2ccc([N+](=O)[O-])cc2)c1	28	-82	40*	x	39*	42*	39*
c1ccc(CCNc2nc3ccccc3n3nnnc23)cc1	12	0	5	1	6	8	x
Cc1nn2c(NCCCN(C)C)c3c(nc2c1-c1ccccc1)CCC3	3	-9	2	-5	31*	0	4
Cc1cc(C)c(S(=O)(=O)Nc2ccccc2C(=O)N2CCOCC2)c(C)c1	x	x	-10	x	0	-11	x
Cc1cc(C)c2oc(=O)cc(CN3CCC(C)CC3)c2c1	x	x	1	x	-9	3	x
CC1(C)CC(=O)C/C(=N/NC(=O)COc2ccc3ccccc3c2Br)C1	x	x	14	x	31*	5	1
CC1(C)CC(=O)C2=C(C1)Nc1cc(Cl)ccc1S2	8	-33	20	x	35*	34*	5
CCOC(=O)C1=C(N)n2c(s/c(=C\c3ccncc3)c2=O)=C(C(=O)OCC)C1c1ccncc1 (stereo unspecified)	19	31	4	0	0	2	x
CCc1ccccc1OCC(=O)NCC1COc2ccccc2O1 (stereo unspecified)	x	x	x	x	4	x	x
CN1CC2=Cc3ccccc3OC23Oc2ccccc2C=C3C1	12	-57	16	17	33*	14	39*
COc1nnc(-c2ccc(C)c(S(=O)(=O)NCCO)c2)c2ccccc12	17	8	30	0	49*	39*	-1
CC(C)[C@H](NC(=O)N1c2ccccc2NC(=O)[C@@H]1C(C)C)C(=O)N[C@@H](Cc1c[nH]c2ccccc12)C(=O)O	x	x	-4	x	3	-3	x
Oc1cc(NCCc2cccnc2)cc2cccnc12	x	x	x	x	39*	x	24
COc1cc(/C=C2\SC(N)=NC2=O)ccc1OCC(=O)Nc1ccccc1C	x	x	-12	x	-4	-12	x
O=C(c1ccc2ncsc2c1)N1CCCCC1	x	x	2	x	5	-4	x
